GALK inhibitor: inhibitors of human galactokinase | Purified GALK, Kinase-Glo residual ATP luminescence | Potency, µM (top dose mostly 57.5 µM), for inactives: at the top dose activity change, negative = inhibition, actives largely listed as inhibitors | 270,000 compounds, 0.007% hits | AID 1868; further: potency means the concentration at half of the fitted maximal effect
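The enzyme phosphorylates galactose (100 uM) using ATP (35 uM); inhibition is detected as higher residual ATP, quantified by bioluminescence after 1 h reaction at room temperature, pH 8.0.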
RORgamma inh: blocks mouse ROR gamma transcriptional activity. AID 2551. Potency, µM (series often up to 53.6 µM), without a hit: at the highest dose activity change, negative = inhibition, most hits filed as inhibitors. P51450. Drosophila S2 Gal4-RORgamma UAS-luciferase reporter, 20 h. 310,000 compounds, 5.4% hits; further: potency means the concentration at half of the fitted maximal effect; nearly all actives have a fitted effect of over 60% in size
Target sequence (P51450 whole entry, looked up, the tested form may be a part): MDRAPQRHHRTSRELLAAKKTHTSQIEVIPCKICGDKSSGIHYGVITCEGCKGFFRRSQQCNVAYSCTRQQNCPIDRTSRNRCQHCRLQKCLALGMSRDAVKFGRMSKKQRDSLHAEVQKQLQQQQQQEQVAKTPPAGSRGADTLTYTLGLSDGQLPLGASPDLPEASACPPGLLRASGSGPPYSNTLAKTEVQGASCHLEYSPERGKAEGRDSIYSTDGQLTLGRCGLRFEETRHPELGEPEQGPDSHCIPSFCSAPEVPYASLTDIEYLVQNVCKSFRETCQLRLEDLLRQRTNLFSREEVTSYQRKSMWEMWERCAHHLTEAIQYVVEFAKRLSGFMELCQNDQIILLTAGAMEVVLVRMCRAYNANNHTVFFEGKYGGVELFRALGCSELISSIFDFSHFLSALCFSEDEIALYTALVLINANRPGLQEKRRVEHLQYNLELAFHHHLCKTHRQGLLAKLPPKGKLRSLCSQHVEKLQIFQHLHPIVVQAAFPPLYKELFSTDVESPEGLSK
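ROR gamma transcriptional activity was tracked as Gal4-UAS luciferase output in stably transfected Drosophila Schneider cells, with compound added 1 hr before 700 uM copper sulfate induction and a 20 hr ambient-temperature incubation.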
VP16 counter: Gal4-VP16 reporter inhibition counter-screen | Potency, µM (top dose mostly 53.6 µM), without a hit: at the highest dose activity, negative = inhibition, actives largely listed as inhibitors | AID 2546 | 310,000 compounds, 3.5% hits | Drosophila S2 Gal4-VP16 UAS-luciferase, luminescence, 20 h;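 further: Gal4-VP16 expression switched on by copper sulfate through the metallothionein promoter; potency means the concentration at half of the fitted maximal effect; nearly all actives have a fitted effect of over 50% in size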
Coupling enz: coupling enzyme interference in Giardia aldolase counter-screen; 290,000 compounds, 0.67% hits; coupling enzyme system counterscreen, AmpLite Red fluorescence; activity change, negative = inhibition, % at 58.2 µM, hits read low; in the data active means activity change below about -30%
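First, compound is pin-transferred into glyceraldehyde-3-phosphate coupling-enzyme reagent at 57.5 uM final and held 10 min at RT. Next, substrate, coupling system and AmpLite Red are added. After 20 min RT, fluorescence (525/598 nm) is read.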
rTrxR1 inhibitor: rat TrxR1 inhibition | 390,000 compounds, 1% hits | recombinant rTrxR1, NADPH fluorescence consumption, selenite substrate | O89049 | Potency, µM (highest dose often 114 µM), for inactives: at the top dose activity change, negative = inhibition, hits mostly inhibitors; further: potency means the concentration at half of the fitted maximal effect; nearly all actives have a fitted effect of over 65% in size
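Rat TrxR1 (90 nM in the dispensed reagent) was pre-reduced with 400 uM NADPH for 5 min at room temperature, then incubated with compound for 15 min. After 400 uM selenite was added, NADPH fluorescence (Ex 340/Em 450 nm) was followed for 8 min.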
TrxR1 substrate: is turned over as a substrate by rat TrxR1 | O89049 | purified TrxR1 substrate turnover, NADPH consumption readout | Potency, µM (top dose mostly 114 µM), for inactives: at the top dose activity change, negative = substrate turnover | 390,000 compounds, 0.01% hits | AID 588456; further: potency means the concentration at half of the fitted maximal effect; nearly all actives have a fitted effect of over 50% in size
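Rat TrxR1, dispensed at 90 nM, was prereduced with 400 uM NADPH (final) for 5 min at ~22 deg C, then incubated with compound 15 min before 400 uM selenite. A first-read NADPH fluorescence drop versus no-compound background flagged substrates.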
* hit, by the source's call; ? = inconclusive; . = not tested or not shown; [ ] = dose if it differs, or a comment. A selection: hits, their analogues and other compounds. The true share with any hit is near 5.9%. Unless noted, the call rests on the fitted dose curve; in most records, active means well fitted curve in the direction sought with a large enough effect; inconclusive means small, poorly fitted or top-dose-only effect, or another doubt; inactive means no such curve, though single readings can be large; an effect the other way counts as inactive or inconclusive. On the % scale 0 is the no-effect control and ±100 the full control effect.

SMILES	GALK inhibitor	RORgamma inh	VP16 counter	Coupling enz	rTrxR1 inhibitor	TrxR1 substrate
COc1ccccc1NC(=S)NCCc1c[nH]c2ccccc12	-0.3%	14.1µM*	?	.	6.6%[57.1 µM]	-2.9%[57.1 µM]
CC(C)c1ccc(-c2nnn(CCC(=O)O)n2)cc1	0.3%	0.398µM*	?	6.7	-13.8%	-14.5%
COc1ccc(Cl)cc1-c1n[nH]c(=S)n1C1CCCCC1	-0.8%	3.98µM*	7.94µM*	3.6	-29.6%	-4.5%
COc1ccc(C(C(=O)NC2CCCC2)N(Cc2cccnc2)C(=O)Cc2cccs2)c(OC)c1 (stereo not drawn)	7.8%	10µM*	10.4%	-0.8	15.9%[57.1 µM]	6.6%[57.1 µM]
Cc1cccc(/C=N/NC(=O)c2cc(Br)ccc2O)n1	3.9%	?	?	-1.8	31.8%[57.1 µM]	-11.2%[57.1 µM]
Cc1ccc(/C=C/C(=O)Nc2ccc(S(N)(=O)=O)cc2)o1	3.1%	-9.2%	1.6%	0.8	5.01µM*	4.0%[57.1 µM]
CC1=NN(C(N)=S)C(=O)C1N=Nc1ccc(Cl)cc1 (stereo not drawn)	-0.9%	0.398µM*	1.12µM*	-0.4	-37.7%	-17.8%
Cc1ccc(-c2csc3ncnc(Sc4nnnn4-c4ccccc4)c23)cc1	.	.	.	.	25.1%	3.3%
CS(=O)(=O)n1nc(OC(=O)c2cccs2)cc1N	1.3%	-33.9%	-0.1%	-1.3	?	3.0%
COc1cc(Br)c(/C=C/c2ccc3cccc(O)c3n2)cc1OC	-1.7%	2.82µM*	3.16µM*	-1.8	-8.4%	-10.2%
O=C1C2CCCCC2C(=O)N1c1ccc(NC2CCCCC2)c([N+](=O)[O-])c1 (stereo not drawn)	1.1%	29.8%	-13.1%	2.2	-2.5%	-9.1%
Cc1cccnc1Nc1nc(-c2ccc(O)cc2O)cs1	-6.6%	6.31µM*	?	-1.1	2.9%[57.1 µM]	-7.4%
C=CCn1c(SCC(=O)NCCOC)nc2scc(-c3ccco3)c2c1=O	4.5%	0.3%	-4.1%	-0.7	44.7µM*	-2.2%
O=C(N/N=C/C=C\c1ccccc1[N+](=O)[O-])c1cc(-c2ccccc2)nc2ccccc12	0.4%	1.58µM*	2.82µM*	-1.6	12.9%	-4.6%
O=C(Nc1ccc(F)cc1)C1CC(=O)n2c(nc3ccccc32)N1 (stereo not drawn)	0.3%	16.9%	-6.5%	-2.2	4.2%	5.4%[0.457 µM]
Nn1c(=S)[nH]c2sc3c(c2c1=O)CCCC3	.	.	.	.	-19.5%	-6.6%
Brc1ccccc1/C=N/Nc1ccccn1	6.5%	?	-2.2%	-0.8	2.2%[57.1 µM]	4.2%[57.1 µM]
Fc1ccc(-c2cn3ccccc3n2)cc1	12.9%	?	?	-2.6	10.6%	.
COc1ccc(CC(=O)OCC(=O)NCc2ccc(F)cc2)cc1	.	.	.	.	3.6%	2.8%
O=C(Cc1csc(Nc2nc(=S)[nH]c3ccccc23)n1)N1CCN(c2cccc(Cl)c2)CC1	-2.9%	1µM*	5.01µM*	-3.6	18.9%[57.1 µM]	0.2%[57.1 µM]
COc1ccc(C(=O)NC(=S)NNC(=O)c2ccccc2O)cc1	0.7%	7.0%	0.7%	2.3	-7.7%[57.1 µM]	7.5%[57.1 µM]
Cc1ccc(/C=N/Nc2ccccn2)s1	-6.9%	?	11.2µM*	-1.7	8.1%	1.2%[0.457 µM]
Oc1ccc(-c2n[nH]c(=S)n2Cc2ccccc2)cc1	1.4%	-7.7%[0.365 µM]	.	5.6	-33.3%	-8.4%
C/C(CC(=O)Nc1cc(Cl)ccc1Cl)=N\NC(N)=S	-1.4%	5.62µM*	20µM*	-0.2	-22.5%[57.1 µM]	-0.8%[57.1 µM]
CN(CC(=O)NC(=O)NCc1ccco1)Cc1nc2ccccc2c(=O)[nH]1	0.6%	1µM*	3.55µM*	-1.6	-27.8%	6.0%
SMILES	GALK inhibitor	RORgamma inh	VP16 counter	Coupling enz	rTrxR1 inhibitor	TrxR1 substrate
CC(=O)Nc1ccc(S(=O)(=O)NC2=C(N3CCN(C)CC3)C(=O)c3ccccc3C2=O)cc1	5.3%	12.6µM*	-29.9%	-51.8*	-14.2%	-2.1%
CCCC(C(=O)NC1=NCCS1)c1ccccc1 (stereo not drawn)	7.4%	11.2µM*	?	-2.4	14.1%[57.1 µM]	5.3%[57.1 µM]
Cc1nc([N+](=O)[O-])c(Sc2nc3ccccc3n2C)n1Cc1ccccc1	-3.3%	?	?	0.5	6.31µM*	-2.7%
CC(C)N(C(=O)Cn1cc(SCC(=O)NCc2ccco2)c2ccccc21)C(C)C	3.1%	13.5%	5.8%	1.5	15.7%[57.1 µM]	-2.8%
COc1ccc(CC(=O)Nc2cc(S(=O)(=O)Nc3ccc(OC)cc3)ccc2OC)cc1	.	.	.	.	23.1%	-4.8%
COc1ccc(/C=C/C(=O)NC(=S)NNC(=O)c2c(-c3ccccc3)noc2C)cc1	0.1%	3.16µM*	5.01µM*	13.3	6.3%	5.5%
O=C(N/N=C/C1CCCCC1)c1ccccn1	-1.9%	?	-0.1%	2.9	3.2%[57.1 µM]	8.5%[57.1 µM]
COc1ccc(NC(=O)CC2Sc3ncnn3C2=O)cc1 (stereo not drawn)	-0.6%	?	?	1.0	1.58µM*	10.5%[57.1 µM]
Cc1ccc(Cl)cc1Nc1nc(-c2sc(NC(=O)C(C)(C)C)nc2C)cs1	-1.0%	?	11.2µM*	-2.4	18.5%[57.1 µM]	-3.6%[57.1 µM]
Cc1c(CN2CCCCC2)c(O)n(CCCO)c(=O)c1C#N	5.3%	2.4%	-16.5%	-30.5*	-36.6%	-10.7%
CCN(CC(=O)Nc1ccc(C(=O)Nc2ccc(OC)cc2)cc1)Cc1nc2ccccc2c(=O)[nH]1	3.4%	3.16µM*	?	0.1	32.3%	7.6%
O=c1cc(C2CCCCC2)[nH]c(=O)[nH]1	.	.	.	.	11.2%	4.2%
CC(C)(C)NC(=O)CSc1nc2ccccc2n1-c1ccccc1	-2.0%	-43.6%	-18.1%	1.4	22.6%[57.1 µM]	5.6%[57.1 µM]
CCCCC1(CO)C(=O)N(c2ccccc2)N(c2ccccc2)C1=O	.	-13.2%	0.6%	-6.6	7.3%	1.5%
COc1cccc(CNC(=O)c2ccc(N3CCOCC3)c([N+](=O)[O-])c2)c1	2.2%	2.6%	2.3%	-2.2	17.4%	4.7%
O=C(NCc1ccco1)c1cc2c(s1)CSC2	-4.8%	-0.2%	6.6%	-3.7	7.94µM*	13.3%
COc1cccc(N/C=C/C(=O)c2ccc(C)cc2)c1	7.7%	?	?	4.6	8.3%	-5.5%
CCCCCCCNC(=O)C1(CC2CC(c3ccccc3)=NO2)CCNCC1 (stereo not drawn)	.	.	.	.	?	5.5%
C[C@@H](NC(=O)/C(C#N)=C/c1ccc(O)c(O)c1)c1ccccc1	.	?	?	5.1	0.5%[57.1 µM]	?
CCn1ncc(/C=N\NC(=O)c2csc3ccccc23)c1C	2.0%	10µM*	?	-0.1	-19.0%	-14.1%
O=C(C=Cc1cccnc1)c1ccccc1	.	.	.	.	28.2µM*	-7.0%
COc1ccc(NC(=O)c2cccs2)c([N+](=O)[O-])c1	-2.6%	10.7%	-4.4%	0.2	2.7%	-1.0%
